A selection: hits, their analogues and other compounds. The true share with any hit is near 3.5%.
Pf apPOL inh: Pf-apPOL DNA polymerase inhibition | Recombinant Pf-apPOL, molecular beacon fluorescence, 1.5 h | inhibition, % at 10 µM | 210,000 compounds, 0.25% hits
mHTT-CaM PPI inh: mHTT-calmodulin interaction abrogation; AID 1671202; P42858; inhibition, % at 15 µM; AlphaScreen His-mHTT/GST-CaM binding, luminescence; 190,000 compounds, 3.6% hits
Each line names hits and unclear results; the compound was inactive in the other large screens. Rule as the data show it: active = inhibition above about 50%; inactive = the rest.

COc1cccc(C2CC(=O)Nc3cc(C)c(C)cc32)c1 (stereo unspecified)	none
Cc1cccc(NC(=O)c2sc3nc(-c4ccccc4)cn3c2C)n1	mHTT-CaM PPI inh 50.0
Cc1ccc(-c2ncc(C(=O)N3CCCC3)c(N3CCCCC3)n2)cc1	none
COc1ccc(NC(=O)c2c(NC(C)=O)sc3c2CCCC3)c(OC)c1	none
O=C1C2=C(Nc3ccccc3SC2c2ccccc2[N+](=O)[O-])c2ccccc21 (stereo unspecified)	mHTT-CaM PPI inh 53
COc1ccccc1C(=O)N1CCN(C2=NN=C(c3ccccc3)CS2)CC1	mHTT-CaM PPI inh 79
CCCNc1nc(CC)nc2c1cnn2-c1ccccc1Cl	none
CCOC(=O)CC[C@@H]1CC[C@]2(CCCN(S(=O)(=O)c3ccccc3)C2)O1	none
O=C1NC(=Nc2ccc(F)cc2)S/C1=C/c1cccs1	none
Cc1cccc2sc(NC(=O)CCS(=O)(=O)c3ccc(Br)s3)nc12	none
Cc1ccc(C(=O)N2CCc3nc4cc(-c5ccccc5)[nH]n4c(=O)c3C2)cc1F	none
Cc1ccccc1C1CN(C(=O)c2ccccc2)CC1C(=O)NCC1CC1 (stereo unspecified)	none
c1ccc(CNCc2cnc[nH]2)cc1	mHTT-CaM PPI inh 93.8
COCCn1cc2c3c(cccc31)CN(C(=O)c1cc(F)cc(F)c1)CC2	none
CN(C)c1ccc2[nH]c3c(C(=O)O)cc(=O)c(=O)c=3oc2c1	mHTT-CaM PPI inh 66.5 (no result: Pf apPOL inh)
O=C(NC1CC1)c1ccc(OCC2CCCN(C(=O)c3ccoc3)C2)cc1 (stereo unspecified)	none
CCN(CC)C(=O)C1CCCN(Cc2cc(I)c(O)c(OC)c2)C1 (stereo unspecified)	none
O=C(O)C1CSC(C(O)C(O)C(O)C(O)CO)N1 (stereo unspecified)	none (no result: mHTT-CaM PPI inh)
CCC(C(=O)Nc1ccccc1C(C)(C)C)c1ccccc1 (stereo unspecified)	none
CCOC(=O)N1CCC2(CC1)N=C(c1cc(Cl)ccc1O)CC(c1ccccc1)N2 (stereo unspecified)	none
Cc1cc(NC(=O)c2ccncc2)nn1-c1cccc(Cl)c1	none
Cc1ccc(CNC(=O)c2ccc3c(c2)Sc2ncccc2C(=O)N3C)cc1	none
CCOc1cc(S(=O)(=O)Nc2cccc(C)n2)c(C)cc1C	none
COc1cccc(NC(=O)c2cccc(N3CCNC(c4ccccc4)C3)n2)c1 (stereo unspecified)	none
CCC(=O)N1CCCC(c2ccnc(-c3ccc(F)cc3)n2)C1 (stereo unspecified)	mHTT-CaM PPI inh 76
Cc1cccc(C2=NN(c3ccccc3)[C@H](CO)[C@H]2c2ccc(Cl)cc2)c1	mHTT-CaM PPI inh 91.5
COc1ccc(N2CCN(c3ncc4c(n3)CCN(Cc3ccc(F)cc3)C4)CC2)cc1	mHTT-CaM PPI inh 56.9
Cc1ccc2nsnc2c1S(=O)(=O)NCCOC12CC3CC(CC(C3)C1)C2	none
O=C(c1cccc(F)c1)N1CCCC2(CC(c3ccccc3)=CO2)C1 (stereo unspecified)	mHTT-CaM PPI inh 100
CC1=NN(C(=O)c2ccc(Cl)cc2)C(O)(c2cccc([N+](=O)[O-])c2)C1 (stereo unspecified)	none
COc1ccc(C2C(C(=O)N3CCCCC3)c3ccccc3C(=O)N2Cc2ccc(F)cc2)cc1 (stereo unspecified)	none
O=C(Nc1cccc(Cl)c1)c1ccc([N+](=O)[O-])cc1Cl	none
COc1ccc(C)cc1-n1cnc2cc(C(=O)NC3CCCCC3C)ccc21 (stereo unspecified)	mHTT-CaM PPI inh 66.0
O=C(Nc1ccc(F)c(F)c1)c1cnc(-c2ccccc2)nc1-c1ccncc1	none
CC(C)(C)CC(C)(C)c1ccc(OCC(O)C[N+]2(C)CCCC2)cc1 (stereo unspecified)	none
COc1cccc(C2C(=O)N(C3CCCCC3)CC(=O)N2Cc2ccccc2Cl)c1 (stereo unspecified)	none
CN(CC(=O)NCc1ccc(Cl)cc1)S(=O)(=O)c1ccc2[nH]c3c(c2c1)CCCC3	mHTT-CaM PPI inh 58
COc1cccc(-c2cc(C3CCN(S(=O)(=O)c4ccc(F)c(F)c4)CC3)[nH]n2)c1	none
O=C(NCc1ccncc1)c1cccc(N2CCNC(c3ccccc3)C2)n1 (stereo unspecified)	none
CCOC(=O)CCC(=O)Nc1ccc2c(c1)CN(C(=O)C1CC1)CC2	none
COCCCNC(=O)C1CCN(Cc2cc3ccccc3n2Cc2ccc(C)cc2)CC1	mHTT-CaM PPI inh 76.2
O=C(NC(Nc1ccc([N+](=O)[O-])cc1)C(Cl)(Cl)Cl)c1ccc([N+](=O)[O-])cc1 (stereo unspecified)	mHTT-CaM PPI inh 79.0
COc1cccc(C2Sc3ccccc3NC3=C2C(=O)c2ccccc23)c1OC (stereo unspecified)	mHTT-CaM PPI inh 58
CCOc1ccc(NC(=O)c2c(NC(=O)CNCCN3CCOCC3)sc3c2CCC3)cc1	mHTT-CaM PPI inh 81
O=C1c2[nH]nc(-c3ccc(Cl)cc3)c2C(c2ccc([N+](=O)[O-])cc2)N1c1ccccn1 (stereo unspecified)	mHTT-CaM PPI inh 89.0
CCOc1ccc(NC(=O)c2ccccc2Br)cc1	none
O=C(c1cc(-c2ccccc2)nc2ccccc12)N1CCCC1	none
CCCNc1cc(N2CCC(CCC(=O)N3CCCC3)CC2)ncn1	none
COc1ccc(C2=NN(C(=O)CN3CCC(C)CC3)C(c3ccccc3C)C2)cc1 (stereo unspecified)	none
CS(=O)(=O)N(Cc1ccc(Cl)cc1)c1ccc(C(=O)Nc2ccc3c(c2)OCO3)cc1	Pf apPOL inh 89
COc1ccccc1CN1COc2ccc3c(c2C1)OC(=Cc1ccco1)C3=O	none
C=CCc1cc(OC)ccc1OCCCNC(C)C	none
CC(C)n1cc2cc(C(=O)NCc3ccc(N4CCOCC4)cc3)sc2c1	none
CC(=O)Nc1ccc2nc(N3CCC(C(=O)NC4CC4)CC3)cc(C)c2c1	none
CC1=NN(C(=O)c2cccc(O)c2)C(O)(c2ccc(Br)cc2)C1 (stereo unspecified)	none
O=C1c2ccc(Oc3ccc4c(c3)C(=O)N(c3ccccn3)C4=O)cc2C(=O)N1c1ccccn1	none
CCc1ccc(S(=O)(=O)N=C2C=CC(=O)c3ccccc32)cc1	mHTT-CaM PPI inh 93.0
CCOC(=O)CNC(=O)N1CC2CCCN2c2ccccc21 (stereo unspecified)	none
COc1ccc(/C=C2\SC(=Nc3cc(C)cc(C)c3)NC2=O)cc1	none
CCOc1cc(C2C(C#N)=C(N)Oc3n[nH]c(-c4ccccc4)c32)ccc1O (stereo unspecified)	none
CCc1ccccc1NC(=O)COc1cc(C)nc(N2CCCC(C)C2)n1 (stereo unspecified)	none
O=c1cc(O)nc2sc(C3CCCCC3)nn12	none
COc1ccccc1C1CC(c2ccc(Br)cc2)=NN1C(=O)CCC(=O)O (stereo unspecified)	none
O=C(c1ccc2c(c1)C1C=CCC1C(c1ccc([N+](=O)[O-])cc1)N2)N1CCCCCC1 (stereo unspecified)	mHTT-CaM PPI inh 96
COc1ccc(-n2nc3c(c2NC(=O)c2ccc(C(C)(C)C)cc2)CSC3)cc1	mHTT-CaM PPI inh 100
Cc1ccc2[nH]cc(CCNC(=O)CC3CCN(C(=O)C4CCCCC4)CC3)c2c1	mHTT-CaM PPI inh 86
Cc1cccc(N2CCN(C(=O)c3cn4c(n3)CN(CC(C)C)CC4)CC2)c1C	mHTT-CaM PPI inh 71.4
Cc1cc(C2C(C#N)=C(N)N(c3cccnc3)C3=C2C(=O)CCC3)c(C)s1 (stereo unspecified)	none
Nc1ccc(S(=O)(=O)c2ccc(N)c(N)c2)cc1N	none
N#CC1=C(N)Oc2n[nH]c(-c3ccccn3)c2C1c1ccc(F)cc1 (stereo unspecified)	mHTT-CaM PPI inh 65
O=C(NC1CC1)c1ccccc1OCC1CCN(C(=O)c2ccc(F)cc2)CC1	none
Cc1cc(C)c([N+](=O)[O-])c(C)c1C1C(C#N)=C(N)SC(N)=C1C#N	mHTT-CaM PPI inh 65
COc1ccc(CC(=O)Nc2c3c(nn2-c2ccc(F)cc2)CS(=O)(=O)C3)cc1	none
Cc1c(CCOC(=O)C23CC4CC(CC(C)(C4)C2)C3)sc[n+]1CC(=O)c1ccccc1	mHTT-CaM PPI inh 99

Screening data from PubChem BioAssay.
